The text below walks through data of ChEMBL document CHEMBL2218924, “A broad activity screen in support of a chemogenomic map for kinase signalling research and drug discovery” (Biochem J, 2013).

The target of test [1] is Serine/threonine-protein kinase PLK3 (Homo sapiens) (UniProt Q9H4B4). Conditions: at 1 µM; call rule not given here.
The target is the same in test [2]. The conditions noted are these: at 10 µM.
Test [3] deals with T1, cAMP-dependent protein kinase catalytic subunit PRKX (Homo sapiens) (UniProt P51817).
T1 sequence (whole entry): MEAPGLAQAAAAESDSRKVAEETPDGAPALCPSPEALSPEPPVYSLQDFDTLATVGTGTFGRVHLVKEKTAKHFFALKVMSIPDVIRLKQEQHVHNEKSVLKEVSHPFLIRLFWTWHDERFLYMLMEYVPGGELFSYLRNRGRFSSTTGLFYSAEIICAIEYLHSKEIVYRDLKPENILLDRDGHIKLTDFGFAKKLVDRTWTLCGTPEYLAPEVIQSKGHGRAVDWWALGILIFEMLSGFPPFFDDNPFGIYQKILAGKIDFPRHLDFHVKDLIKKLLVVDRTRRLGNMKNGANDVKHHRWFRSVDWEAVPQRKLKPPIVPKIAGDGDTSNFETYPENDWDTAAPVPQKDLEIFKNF
Conditions: at 1 µM.

For test [4], the target named is T1, cAMP-dependent protein kinase catalytic subunit PRKX (Homo sapiens). Conditions: at 10 µM.
The target of test [5] is Protein-tyrosine kinase 2-beta (Homo sapiens) (UniProt Q14289). The conditions noted are these: at 1 µM.
Protein-tyrosine kinase 2-beta (Homo sapiens), sequence (Q14289 whole entry, looked up): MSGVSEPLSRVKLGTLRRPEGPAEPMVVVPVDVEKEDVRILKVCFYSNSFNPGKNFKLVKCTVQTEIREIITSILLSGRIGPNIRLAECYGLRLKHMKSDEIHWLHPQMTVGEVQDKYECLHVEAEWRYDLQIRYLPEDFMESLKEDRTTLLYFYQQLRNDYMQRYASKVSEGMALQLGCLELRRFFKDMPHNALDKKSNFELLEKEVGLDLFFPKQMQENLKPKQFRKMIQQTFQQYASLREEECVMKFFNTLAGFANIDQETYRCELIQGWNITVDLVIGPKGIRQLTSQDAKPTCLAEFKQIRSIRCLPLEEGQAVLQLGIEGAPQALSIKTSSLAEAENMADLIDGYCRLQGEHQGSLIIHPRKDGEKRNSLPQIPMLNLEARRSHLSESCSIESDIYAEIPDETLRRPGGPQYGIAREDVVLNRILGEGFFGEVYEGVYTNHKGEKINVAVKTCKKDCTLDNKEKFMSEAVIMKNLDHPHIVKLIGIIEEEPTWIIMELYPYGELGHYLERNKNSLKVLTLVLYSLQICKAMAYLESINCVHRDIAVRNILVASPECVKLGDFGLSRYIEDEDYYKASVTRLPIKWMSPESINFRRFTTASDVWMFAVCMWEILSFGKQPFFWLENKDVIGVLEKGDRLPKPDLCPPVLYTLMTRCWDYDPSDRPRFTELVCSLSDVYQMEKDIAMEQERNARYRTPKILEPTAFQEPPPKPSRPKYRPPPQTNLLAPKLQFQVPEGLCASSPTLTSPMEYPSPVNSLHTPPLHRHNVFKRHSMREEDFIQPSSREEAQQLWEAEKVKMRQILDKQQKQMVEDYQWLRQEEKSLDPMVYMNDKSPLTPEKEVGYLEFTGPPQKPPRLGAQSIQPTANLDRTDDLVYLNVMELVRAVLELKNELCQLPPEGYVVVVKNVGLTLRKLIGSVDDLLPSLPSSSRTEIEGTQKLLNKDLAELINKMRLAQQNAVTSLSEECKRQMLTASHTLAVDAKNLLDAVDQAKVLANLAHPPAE
Test [6] shares this target. The conditions noted are these: at 10 µM.
For test [7], the target named is Receptor-interacting serine/threonine-protein kinase 2 (Homo sapiens) (UniProt O43353). The conditions noted are these: at 1 µM.
Receptor-interacting serine/threonine-protein kinase 2 (Homo sapiens), sequence (O43353 whole entry): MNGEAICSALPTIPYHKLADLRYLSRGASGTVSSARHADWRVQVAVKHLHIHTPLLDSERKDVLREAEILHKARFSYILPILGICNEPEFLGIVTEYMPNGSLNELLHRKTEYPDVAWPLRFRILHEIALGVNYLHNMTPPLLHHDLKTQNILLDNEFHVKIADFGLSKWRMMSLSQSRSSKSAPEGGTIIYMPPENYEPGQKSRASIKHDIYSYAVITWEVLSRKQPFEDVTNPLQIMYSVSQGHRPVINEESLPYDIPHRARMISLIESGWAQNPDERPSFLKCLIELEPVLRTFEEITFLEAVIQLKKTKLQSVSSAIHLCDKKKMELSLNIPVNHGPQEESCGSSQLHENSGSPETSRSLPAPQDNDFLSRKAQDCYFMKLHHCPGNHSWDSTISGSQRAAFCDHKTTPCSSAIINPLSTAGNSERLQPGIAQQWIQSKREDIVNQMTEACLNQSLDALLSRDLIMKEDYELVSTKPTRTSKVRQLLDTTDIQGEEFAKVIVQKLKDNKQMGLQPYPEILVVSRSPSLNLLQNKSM
Test [8] shares this target. Conditions: at 10 µM.
The target of test [9] is Rho-associated protein kinase 1 (Homo sapiens) (UniProt Q13464). Conditions: at 1 µM.
Rho-associated protein kinase 1 (Homo sapiens), sequence (Q13464 2-1354 limits assumed): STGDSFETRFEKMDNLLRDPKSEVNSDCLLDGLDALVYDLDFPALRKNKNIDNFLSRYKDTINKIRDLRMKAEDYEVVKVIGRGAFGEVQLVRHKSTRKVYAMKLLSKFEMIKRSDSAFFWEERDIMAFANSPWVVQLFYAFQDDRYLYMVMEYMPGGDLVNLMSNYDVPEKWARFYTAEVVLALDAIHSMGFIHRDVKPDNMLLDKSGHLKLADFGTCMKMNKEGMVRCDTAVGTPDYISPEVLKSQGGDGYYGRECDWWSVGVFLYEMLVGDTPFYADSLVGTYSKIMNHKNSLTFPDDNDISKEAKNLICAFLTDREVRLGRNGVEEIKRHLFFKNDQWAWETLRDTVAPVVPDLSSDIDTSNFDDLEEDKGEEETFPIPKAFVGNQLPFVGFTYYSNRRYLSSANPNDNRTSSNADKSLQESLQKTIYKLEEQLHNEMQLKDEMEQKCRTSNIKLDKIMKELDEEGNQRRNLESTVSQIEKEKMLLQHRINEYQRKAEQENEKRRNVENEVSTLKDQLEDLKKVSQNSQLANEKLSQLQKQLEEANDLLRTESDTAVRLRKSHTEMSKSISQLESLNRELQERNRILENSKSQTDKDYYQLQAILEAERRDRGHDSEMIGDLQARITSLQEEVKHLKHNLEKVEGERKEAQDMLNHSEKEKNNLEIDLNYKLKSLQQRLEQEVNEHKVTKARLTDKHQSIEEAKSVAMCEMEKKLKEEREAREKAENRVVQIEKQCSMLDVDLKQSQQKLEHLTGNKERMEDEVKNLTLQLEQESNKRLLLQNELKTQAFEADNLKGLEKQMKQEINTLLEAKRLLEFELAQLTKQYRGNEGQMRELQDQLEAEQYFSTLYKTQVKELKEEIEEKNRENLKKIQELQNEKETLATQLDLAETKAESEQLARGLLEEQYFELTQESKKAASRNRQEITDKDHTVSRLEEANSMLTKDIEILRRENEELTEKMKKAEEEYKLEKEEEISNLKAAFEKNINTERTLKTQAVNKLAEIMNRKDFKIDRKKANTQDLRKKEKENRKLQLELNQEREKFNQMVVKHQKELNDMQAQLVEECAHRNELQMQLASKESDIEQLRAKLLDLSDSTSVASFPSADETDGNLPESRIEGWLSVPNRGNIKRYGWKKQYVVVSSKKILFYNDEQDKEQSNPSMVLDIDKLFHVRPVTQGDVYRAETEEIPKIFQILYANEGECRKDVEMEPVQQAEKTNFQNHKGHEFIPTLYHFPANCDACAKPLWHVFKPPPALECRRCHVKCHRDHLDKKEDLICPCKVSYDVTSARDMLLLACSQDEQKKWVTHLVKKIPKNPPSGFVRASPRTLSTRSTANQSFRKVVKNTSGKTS
Test [10] has the same target. The conditions noted are these: at 10 µM.

One may read the residual activity as the signal under treatment as a percentage of the control signal.

Serine/threonine-protein kinase PLK3 (Homo sapiens), sequence (Q9H4B4 whole entry, looked up): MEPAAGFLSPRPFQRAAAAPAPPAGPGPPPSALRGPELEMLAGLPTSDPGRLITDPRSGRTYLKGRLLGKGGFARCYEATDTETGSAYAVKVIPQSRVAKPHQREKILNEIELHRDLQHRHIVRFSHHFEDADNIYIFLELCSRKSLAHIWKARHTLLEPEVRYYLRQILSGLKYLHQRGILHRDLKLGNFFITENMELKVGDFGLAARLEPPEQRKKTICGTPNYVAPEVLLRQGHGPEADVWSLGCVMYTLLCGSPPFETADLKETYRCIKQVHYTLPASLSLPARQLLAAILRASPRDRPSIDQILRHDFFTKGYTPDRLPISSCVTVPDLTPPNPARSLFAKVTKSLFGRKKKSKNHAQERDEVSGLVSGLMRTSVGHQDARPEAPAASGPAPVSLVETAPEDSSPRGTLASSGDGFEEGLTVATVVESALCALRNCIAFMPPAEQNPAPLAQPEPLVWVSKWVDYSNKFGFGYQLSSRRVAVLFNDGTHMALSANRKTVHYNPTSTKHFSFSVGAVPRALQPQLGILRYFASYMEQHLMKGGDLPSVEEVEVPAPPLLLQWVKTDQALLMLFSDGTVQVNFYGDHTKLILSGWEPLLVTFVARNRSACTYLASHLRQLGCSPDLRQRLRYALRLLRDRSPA

With `Nc1ncnc2c1c(-c1ccc(Oc3ccccc3)cc1)cn2C1CCCC1`, the residual activity was 80% (inactive) in test [1]; 91% in test [2]; 85% in test [3]; 66% in [4]; 86% in [5]; 25% in test [6]. In addition, the residual activity in [7] was determined as 21%; in test [8] it was 15%; in test [9] it was 116%; in test [10], 122%.
Regarding `O=C(c1ccccc1)c1ccc(N2CCOCC2)cc1O`, the residual activity in [1] is 91% (inactive); in test [2], 88%; in test [3], 86%; in test [4], 94%; in [5] it was 130%; in [7], 99%. Further, the residual activity was 87% in [8] and 121% in [10].
Take `CCCC(=O)Oc1ccc2[nH]c(C(=O)c3cc4ccccc4[nH]3)cc2c1`: the residual activity in [1] was 93% (inactive); in [2] it was 85%; in test [3], 88%; in test [4] it was 92%; in test [5] it was 122%; in test [6] it was 85%. The residual activity amounted to 91% in test [7], 89% in test [8], 103% in [9] and 128% in [10].
Take `NC(=O)c1cccc(-c2cc(Nc3ccc(OC(F)(F)F)cc3)ncn2)c1`: the residual activity in [1] was 100% (inactive); in test [2], 97%; in [5], 128%; in [6], 95%; in [7], 93%; in [8] it was 56%.
With `O=C(CCCc1ccc(-c2ccccc2F)cc1)Nc1ccc(O)cc1`, the residual activity in [1] was 99% (inactive); in test [2] it was 98%; in test [3], 100%; in test [4], 101%; in [5], 105%; in [6] it was 104%. Moreover, the residual activity in test [7] came out at 94%; in test [8], 95%; in test [9], 107%; in test [10], 100%.
In the case of `O=c1cc(N2CCOCC2)oc2c(-c3ccccc3)cccc12`, the results for the residual activity in [5] and in test [8] were 127% and 74%, respectively.
Turning to `O=C1NC(=O)C(c2cn(CCCn3ccnc3)c3ccccc23)=C1Nc1ccccc1`, the residual activity in [3] is 80%; in test [4] it was 58%; in test [5] it was 121%; in [6], 81%; in test [7], 78%; in test [8] it was 77%. Also, the values for the residual activity in test [9] and in test [10] were 120% and 121%, respectively.
Turning to `O=C(Nc1ccc(Cl)cc1)c1ccccc1NCc1ccncc1`, the residual activity in [4] was determined as 50%; in [5] it was 128%; in [6], 74%; in test [8] it was 78%.
For `COc1cc2nccc(Oc3ccc(NC(=O)Nc4cc(C)on4)c(Cl)c3)c2cc1OC`, the residual activity came to 97% in test [3]; 59% in test [4]; 34% in test [5]; 8% in test [6]; 21% in [7].
Take `O=S(=O)(c1cccc2cnccc12)N1CCCNCC1`: the results for the residual activity in test [3], in [4] and in test [10] were 21%, 2% and 36%, respectively.
`COc1cc2c(cc1OC)-c1n[nH]c(Nc3cccc(F)c3)c1C2`: the residual activity in [4] was determined as 101%; in [5], 79%; in test [6] it was 32%; in test [7] it was 30%; in test [8], 17%.
In the case of `Oc1cccc(-c2nc(N3CCOCC3)c3oc4ncccc4c3n2)c1`, the residual activity worked out at 96% in [3]; 92% in [4]; 142% in test [5]; 95% in test [6]; 89% in test [7]; 86% in [8]. In addition, the residual activity is 123% in [9] and 125% in test [10].
As to `CCCCc1c(-c2ccc(OC)cc2)[nH]c2nccnc12`, the residual activity worked out at 84% in test [3]; 101% in test [4]; 54% in test [5]; 32% in [6]; 67% in test [7]; 82% in [8]. The residual activity is 117% in test [9] and 102% in [10].
As for `CCN(CC)CCNC(=O)c1c(C)[nH]c(/C=C2\C(=O)Nc3ccc(Cl)cc32)c1C`, the residual activity in [3] stood at 63%; in [4] it was 37%; in test [5], 15%; in test [6], 3%; in test [7], 62%; in test [8] it was 27%.
With `O=C1Nc2ccccc2/C1=C\c1c(Cl)[nH]c2ccccc12`, the residual activity came to 125% in test [3]; 79% in test [4]; 65% in test [6]; 84% in test [7]; 60% in test [8]; 121% in test [9].
On to `O=C(c1cc2cc(O)ccc2[nH]1)c1cc2cc(O)ccc2[nH]1`, for which the residual activity came to 81% in test [3]; 34% in test [4]; 68% in test [5]; 20% in test [6]; 18% in [7]; 6% in test [8]. The residual activity in test [10] was 72%.
As to `Cn1c2ccccc2c2c3c(c4c5ccccc5n(CCC#N)c4c21)CNC3=O`, the residual activity came to 19% in test [3]; 20% in test [4]; 4% in test [5]; 4% in test [6]; 98% in test [9]; 97% in [10].
With `CC(C)N(CCC(=O)c1ccc2ccccc2c1)Cc1ccccc1`, in [10], the residual activity is 133%.
As to `COc1ccc(CNC(=O)Nc2ncc([N+](=O)[O-])s2)cc1`, the residual activity was 55% in test [3]; 59% in test [4]; 72% in test [5]; 77% in [6]; 79% in test [7]; 81% in test [8].
In the case of `NC(=O)c1ccc(-c2nc(-c3ccc4c(c3)OCCO4)c(-c3ccccn3)[nH]2)cc1`, the residual activity in test [3] worked out at 82%; in test [4] it was 86%; in [7], 55%; in test [8], 18%; in test [9], 118%; in test [10], 90%.
With `O=C(Nc1nc2ccccc2n1CCN1CCOCC1)c1cccc([N+](=O)[O-])c1`, the residual activity in test [3] came out at 108%; in test [4], 86%; in test [5] it was 114%; in [6] it was 86%; in [9] it was 109%; in test [10], 106%.
Turning to `N#Cc1c(NC(=O)c2cccc3ccccc23)sc2c1CCCC2`, the residual activity in test [3] came to 80%; in test [4], 84%.
On to `c1ccc(-c2cnc(Nc3ccc(OCCN4CCCC4)cc3)s2)cc1`, for which the residual activity is 105% in test [5]; 43% in test [6]; 43% in test [7]; 17% in test [8]; 110% in test [10].
Regarding `COc1ccc(COc2ccc(Cc3cnc(N)nc3N)cc2OC)cc1`, the residual activity in test [3] came to 98%; in [9] it was 112%; in test [10], 120%.
As to `O=c1c(-c2ccc(F)cc2)c(-c2ccncc2)[nH]n1-c1ccc(Cl)cc1`, the residual activity in test [3] is 78%; in test [4], 71%; in test [7], 47%; in test [8], 19%; in [9], 122%.
On to `CCOc1nc(NC(=O)Cc2cc(OC)ccc2OC)cc(N)c1C#N`, for which the residual activity in [4] came out at 55%.
Turning to `Nc1nccc(-c2c(-c3ccc(F)cc3)ncn2C2CCNCC2)n1`, the residual activity in test [7] was determined as 43%; in test [8], 16%; in test [9] it was 128%; in test [10] it was 121%.
For `O=C1NC(=O)C(c2cn(CCCO)c3ncccc23)=C1c1cnccn1`, the residual activity was found to be 100% in [5], 79% in test [6], 94% in test [7] and 87% in [8].
`CCN1/C(=C/C(C)=O)Sc2ccc(OC)cc21`: the residual activity in test [4] is 42%; in test [7], 71%; in test [8], 60%.
`N#C/C(=C1/Nc2ccccc2S1)c1ccnc(NCCc2cccnc2)n1`: the residual activity is 83% in test [3], 37% in test [4] and 58% in test [6].
Turning to `O=C1NC(=O)C(c2c[nH]c3ccccc23)=C1c1c[nH]c2ccccc12`, the figures for the residual activity in test [5], in test [6] and in test [8] were 97%, 28% and 74%, respectively.
As to `CN(C)S(=O)(=O)c1ccc2c(c1)/C(=C/c1cc3c([nH]1)CCCC3)C(=O)N2`, the residual activity is 95% in [3], 91% in test [4], 132% in test [9] and 100% in test [10].
With `COc1ccc2c(c1)c(C1=C(c3c[nH]c4ccccc34)C(=O)NC1=O)cn2CCCN(C)C`, the residual activity in test [4] was 79%; in [5], 116%; in [6], 32%; in [8] it was 64%; in [9], 105%; in test [10], 124%.
With `CN([C@@H](Cc1ccc(OS(=O)(=O)c2cccc3cnccc23)cc1)C(=O)N1CCN(c2ccccc2)CC1)S(=O)(=O)c1cccc2cnccc12`, the residual activity in test [3] was 116%; in test [4], 62%.
With `NCCNc1ncc(C(N)=O)c(Nc2cccc(C(F)(F)F)c2)n1`, the residual activity in [5] came to 27%; in test [6] it was 3%; in [9], 104%; in test [10], 103%.
`O=S(=O)(NCCNC/C=C/c1ccc(Br)cc1)c1cccc2cnccc12`: the residual activity in test [3] came to 0%; in test [4], 0%; in test [10] it was 29%.
Consider `Nc1nc(Nc2ccc(S(N)(=O)=O)cc2)nn1C(=O)c1c(F)cccc1F`, for which the residual activity worked out at 55% in test [5]; 14% in test [6]; 62% in test [7]; 41% in test [8]; 65% in test [9]; 16% in test [10].
As to `N#C/C(=C\c1ccc(O)c(O)c1)C(=O)NCc1ccccc1`, the residual activity is 80% in [2]; 70% in test [4]; 146% in [5]; 101% in test [6]; 123% in test [10].
